# Measurements published in the supplement of paper PMC8726507.
# System: Plasmodium falciparum NF54-HGL (transmission to Anopheles stephensi)
# Assay: percentage of barcode signal found in uninfected mosquitoes (transmission-blocking activity); higher = stronger blocking of transmission to mosquito, active = 80 or more
# Settings: 10 µM; gametocyte preincubation time 24 h; readout time post-feed 8 days
# Method: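 The mixture was fed to Anopheles stephensi in 96-well plates as blood meals tagged with DNA-barcoded Asaia bacteria. Eight days later, mosquitoes were classed infected or uninfected by luminescence (mean + 5 SD of unfed controls). Barcodes were quantified by Luminex MagPlex-TAG in the pooled uninfected and infected Asaia cultures, background-corrected, and the score is % of barcode signal in uninfected mosquitoes = 100*Iu/(Iu+Ii).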
row,SMILES,percentage of barcode signal found in uninfected mosquitoes
1,CC(C)(C)n1nc(-c2ccccc2)c2c(N)ncnc21,-3.29% (inactive)
2,CN1CCN(CCCOc2ncc(Nc3ncc(-c4ccc(C(F)(F)F)c(F)c4)nc3C(N)=O)cn2)CC1,75.6% (inactive)
3,Cc1cccnc1NC(=O)c1cccc(OCc2c(C)noc2C)c1,-2.5% (inactive)

# Same assay, conditions: 20 µM; gametocyte preincubation time 24 h; readout time post-feed 8 days
row,SMILES,percentage of barcode signal found in uninfected mosquitoes
1,CC[P](CC)(CC)=[Au][S][C@H]1O[C@@H](COC(C)=O)[C@H](OC(C)=O)[C@@H](OC(C)=O)[C@@H]1OC(C)=O,99% (active)
2,O=C(OCc1ccccc1)N1CCC(c2cc(-c3ccncc3)c(-c3ccc(F)cc3)[nH]2)CC1,16.8% (inactive)
3,CS(=O)(=O)N1CCC(Cn2nc(Cc3cccc4ccccc34)c3c(N)ncnc32)CC1,28.2% (inactive)
4,Cc1cc(Nc2ccc(C(F)(F)F)cc2)n2ccnc2n1,-1.06% (inactive)
5,Cc1cnc(N2CCN[C@@H](Cc3ccccc3)C2)nc1Oc1ccc(-n2ccnc2)cc1,87% (active)
6,c1cc(C2=NCCN2)cc(-c2cc(-c3ccc(C4=NCCN4)cc3)no2)c1,50% (inactive)
7,Cc1ccc2nc(C)c(-c3ccn(Cc4ccccc4)n3)n2c1,71.6% (inactive)
8,COc1ccc(CN2CCOc3ccc(C(C)(O)CN(C)C)cc3C2)cc1C (configuration not stated),36.4% (inactive)
9,COc1cc(C2=NCCN2)ccc1-c1cn(-c2cccc(C3=NCCN3)c2)nn1,46% (inactive)
10,COc1ccc2nc(C)cc(OCC(=O)Nc3ccccc3OC)c2c1,5.42% (inactive)
11,Cc1cc(NCC(C)C)c2n[nH]c(-c3ccccc3)c2n1,43% (inactive)
12,CC(C)C(Oc1cccc2ccccc12)C(=O)O (configuration not stated),20% (inactive)
13,Cc1ccccc1CN1CCC(O)(c2ccc(Cl)c(C(F)(F)F)c2)CC1,-0.504% (inactive)
14,NCCN(C(=O)c1ccc(Cl)cc1Cl)c1ccc(OCc2ccc(Cl)cc2)cc1,65.8% (inactive)
15,CC(C)(C)n1nc(Cc2ccc(F)c(Cl)c2)c2c(N)ncnc21,10.3% (inactive)
16,CCOC(=O)c1noc(N)c1-c1ccccc1,25.4% (inactive)
17,NC(=O)c1cc(Br)ccc1OCCOc1ccccc1,0.0693% (inactive)
18,Cc1cc(C)c2cc(C(=O)NC3CCCCCCC3)[nH]c2c1,0.265% (inactive)
19,O=C(C1CCN(c2cc(-n3cccc3)ncn2)CC1)N1CCc2ccccc2C1,26.4% (inactive)
